Data reported in PubChem BioAssay (NCI).
The panel holds about 83,000 compounds, 20% with a hit somewhere; the sample as a whole holds those more often.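 For each line, cells grew in 96-well plates with the test compound present at a single concentration for 48 hours.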 Values without a mark were called inactive. Activity calls are given as the source filed them. Rule for the calls: active = growth percent below 10; inactive = the rest.

Tests used:
Assay in all cases: NCI-60 one-dose screen, 48 h (100 = growth as untreated, 0 = no growth, -100 = all killed)
Conditions in all cases: 10 µM unless noted
EKVX NSCLC = tested on: EKVX NSCLC
SN12C renal = tested on: SN12C renal
UO-31 renal = tested on: UO-31 renal
TK-10 renal = tested on: TK-10 renal
A498 renal = tested on: A498 renal
CCRF-CEM leukemia = tested on: CCRF-CEM leukemia
SR leukemia = tested on: SR leukemia
CAKI-1 renal = tested on: CAKI-1 renal
MOLT-4 leukemia = tested on: MOLT-4 leukemia
ACHN renal = tested on: ACHN renal

| SMILES | growth (EKVX NSCLC) | growth (SN12C renal) | growth (UO-31 renal) | growth (TK-10 renal) | growth (A498 renal) | growth (CCRF-CEM leukemia) | growth (SR leukemia) | growth (CAKI-1 renal) | growth (MOLT-4 leukemia) | growth (ACHN renal) |
| --- | --- | --- | --- | --- | --- | --- | --- | --- | --- | --- |
| COc1ccc(N)c(-c2cc3c(c4c2[nH]c2ccc(OC)cc24)CCCC3)c1 | 72.5% | 87.8% | 57.6% | 114% | 88.8% | 55.4% | 79.1% | – | – | – |
| C=C[C@@H]1CCC/C=C/[C@@H]2C[C@H](O)C[C@H]2[C@H](O)/C=C/C(=O)O1 | 16.9% | 13.3% | 6.14% (active) | 15.5% | -17.9% (active) | – | -15.1% (active) | 10.4% | -9.66% (active) | – |
| O=C(CN1C=NC2C(N3CCOCC3)=NC=NC21)c1cccc2ccccc12 (stereo not given) | 86.5% | 95.5% | 71.6% | 130% | – | 104% | 85.1% | – | 93.3% | 97.8% |
| O=C(Nc1ccc(Cl)cc1F)c1cc(F)ccc1O | 8.76% (active) | 3.23% (active) | 5.66% (active) | 14% | -55.6% (active) | 8.63% (active) | – | -14.3% (active) | -13.3% (active) | – |
| Cc1ccc(NCCNCC(O)CO)c2c(=O)c3ccccc3sc12 (stereo not given) | 43.3% | 19.7% | -24% (active) | – | 43.2% | 22.2% | -9.74% (active) | – | 9.37% (active) | -46.3% (active) |
| Cc1cccc2c(=O)c3c(sc12)c(N1CCNCC1)nc1ccccc13 | 68.9% | 69.8% | 36.7% | 86.3% | – | 62.4% | -17% (active) | 54.8% | 33.8% | – |
| O=C(Nc1ccc(I)cc1F)c1cc(Cl)ccc1O | 7.55% (active) | 2.43% (active) | 9.04% (active) | 10.5% | -64.4% (active) | – | – | -12% (active) | -30.5% (active) | – |
| COc1ccccc1C(=O)/C=C/c1ccccc1 | 97.8% | 83.5% | 73.4% | – | 98.8% | 46.3% | 43.1% | 90.4% | 81.1% | 90.5% |
| O=c1oc2ccc(-c3ccc(F)cc3F)cc2c(=O)n1-c1cccc(C(F)(F)F)c1 | 13.5% | 4.72% (active) | 1.41% (active) | 11.6% | -42.6% (active) | 10.4% | – | -12.6% (active) | 1.99% (active) | – |
| NC1C(N)C(N)C1N (stereo not given) | 121% | 96.8% | 77.9% | 99.1% | 116% | 85.1% | 86.8% | 101% | 83.7% | – |
| CC[C@@H](C)[C@H](NC(=O)Cn1cc(CNC(=O)[C@@H](NC(=O)OCc2ccccc2)C(C)C)nn1)C(=O)O | 100% | 97.1% | 95.1% | 112% | 98.9% | – | 101% | 88.4% | 109% | – |
| O=C(CCN1C(=O)c2ccccc2C1=O)Nc1ccc(Cl)cc1 | 88.2% | 75.3% | 50.1% | 93.1% | 103% | 43.3% | – | 68.4% | – | – |
| NC(=O)CSc1nc(-c2ccc(F)cc2)cc(-c2ccco2)n1 | 95.8% | 101% | 75.2% | 129% | 103% | 107% | 94.5% | 85.7% | 97.9% | – |
| CCN(CCO)CCNc1ccc(C)c2sc3cc(Cl)ccc3c(=O)c12 | 84.4% | 37.8% | 37.5% | – | 1.76% (active) | 14.4% | -19.4% (active) | 68% | 7.65% (active) | 7.81% (active) |
| OC(c1ccccc1)c1nnc(SCc2ccccc2)n1Cc1ccccc1 (stereo not given) | 102% | 89.7% | 67.7% | 103% | – | 75.4% | 42.5% | 97% | 99.9% | – |
| CC/C(=C(\CC)c1ccc(OCC[N+](C)(C)C)cc1)c1ccc(OC)cc1 | 95.6% | 51.1% | 98.2% | – | 53% | 60.1% | 69.3% | 104% | 65% | 98% |
| CC(=O)c1ccc2oc(=O)n(Cc3ccc(C#N)cc3)c(=O)c2c1 | 101% | 99.3% | 85.6% | 103% | 91.1% | 106% | 109% | 94.6% | 107% | – |
| O=C(c1nc2ccccc2[nH]1)C1[C@@H](c2cccc(O)c2)C2CC3CCCCC3N2[C@@]12C(=O)Nc1cc(Cl)ccc12 (stereo not given in full) | 41.9% | 43.6% | 33.5% | 72.4% | 52.7% | 15% | 3.72% (active) | 80% | 7.08% (active) | – |
| O=Cc1cc2ccccc2nc1Nc1nccs1 | 98.5% | 45.5% | 31.2% | 101% | 81.9% | 46.7% | 33.9% | 79.5% | 23.4% | – |
| O=c1oc2ccc(Cl)cc2c(=O)n1-c1cc(C(F)(F)F)cc(C(F)(F)F)c1 | 5.27% (active) | 1.28% (active) | 6.17% (active) | 0.337% (active) | -68.8% (active) | 5.13% (active) | – | -24.7% (active) | -16.9% (active) | – |
| CCOc1ccc2nc(C)cc(Nc3ccc(Br)cc3)c2c1 | – | 98.5% | 92.1% | 119% | 79.1% | 90.3% | 86.4% | 97% | 88.6% | 99.6% |
| CCOC(=O)c1cc2c(n1Cc1cccc(OC)c1)-c1oncc1CCC2 | – | 56.7% | 16.7% | 48.1% | 6.51% (active) | 3.19% (active) | 10.1% | 29.6% | 35.8% | 47.3% |
| COc1ccc(CCN2CCC(CN(C)Cc3cnn(-c4ccccc4)c3)CC2)cc1 | – | 23.7% | 12.7% | 45.5% | 42.9% | 0.563% (active) | 5.6% (active) | 15.7% | 3.15% (active) | 21.3% |
| COc1cc(-c2c3c(c(Br)n2Cc2ccccc2)-c2nc(N)sc2CC3)cc(OC)c1OC | – | 85.7% | 70.6% | 119% | 80.5% | 44.4% | 40.2% | 97.4% | 50.6% | 88.3% |
| CCOC(=O)C(CC(=O)O)=C(C(=O)OCC)C(=O)OCC | – | 104% | 98.8% | 120% | 104% | 110% | 95.8% | 99.6% | 95.8% | 105% |
| COc1cccc(C(=O)NC(c2ccc(C)cc2)c2cc(Cl)c3cccnc3c2O)c1 (stereo not given) | – | 12.6% | -18.9% (active) | 27% | 23.1% | 8.88% (active) | 11.3% | -3.64% (active) | 11.4% | 10.6% |
| Oc1ccc(-c2nc(-c3ccc4oc5ccc(-c6[nH]c(-c7ccc(O)cc7)nc6-c6ccccc6)cc5c4c3)c(-c3ccccc3)[nH]2)cc1 | – | 39.3% | 39.2% | 80.3% | 77.5% | 43.9% | 43.1% | 69.5% | 57.1% | 73.5% |
| CCOc1ccc(-c2nonc2NC(=O)c2cccc(C)c2)cc1OCC | – | 70.2% | 70% | 79.2% | 39.4% | 23.1% | -34.7% (active) | 59.8% | 4.22% (active) | 83.9% |
| CN(C)CCCNCc1ccc(-c2ccc(F)c(Cl)c2)o1 | – | 60.2% | 16.7% | 42.8% | 78.2% | 1.99% (active) | -22.9% (active) | 37.5% | -4.5% (active) | 30.1% |
| CCN1CCN(c2cc(C)c3cc(NC(=O)c4ccc(OC)c(OC)c4)ccc3n2)CC1 | – | 44.7% | 54% | 57.6% | -3.67% (active) | 7.94% (active) | 1.64% (active) | 48.1% | 16.2% | 58.4% |
